From publication PMC4552634, “A New Set of Chemical Starting Points with Plasmodium falciparum Transmission-Blocking Potential for Antimalarial Drug Discovery” (PLoS ONE, 2015)
Read-outs that look alike come from different tables or passages of the source. Out of some 13,000 compounds screened, about 3,200 (25%) showed an effect of 50% or more. The list shows a part of the results.

Test system: P. falciparum stage V gametocytes
Parameters: BacTiter-Glo ATP luminescence viability of purified stage V gametocytes in 384-well plates, per cent inhibition versus DMSO
Settings: 48 h, 5 µM, inhibitor

Compound | % Inhibition | % Inhibition (% Inhibition)
COc1ccc2c(-c3ccccc3)noc2c1 [TCMDC-123782] | 15.72% | 
Cc1ccc2[nH]cc(/C=C/C(=O)NC3CCC(CCN4CCc5ccc(C#N)cc5CC4)CC3)c2c1 (centres unmarked) [TCMDC-139682] | 84.8% | 
O=C(Cc1ccc(F)cc1)NC1CCN(c2ccnc3cc(Cl)ccc23)C1 (stereo not drawn) [TCMDC-133668] | 7.133% | 
Cc1cnc(NCCc2ccc(F)cc2)nc1N[C@@H](CC(C)C)C(=O)Nc1ccccc1 [TCMDC-134851] | -15.21% | 
c1ccc(C(c2ccccc2)N2CCN(C(c3cccnc3)c3nnnn3C3CCCC3)CC2)cc1 (centres unmarked) [TCMDC-123571] | -4.144% | 
COc1ccc(N2CCN(CCCCNC(=O)c3ccc(NC(=O)c4cc(C(F)(F)F)cc(C(F)(F)F)c4)cc3)CC2)c(OC)c1 [TCMDC-138227] | 7.888% | 
O=C(c1cccc(-c2ccc(-c3nc4cc(C(F)(F)F)ccc4[nH]3)cc2)c1)N1CCCCC1CN1CCC(O)C1 (stereo not drawn) [TCMDC-132345] | -7.323% | 
CC(C)Oc1ccc(CCCON2C(N)=NC(N)=NC2(C)C)cc1 [TCMDC-131759] | 12.88% | 
Clc1ccc2c(NCCNc3ccnc4cc(Cl)ccc34)ccnc2c1 [TCMDC-137882] | 57.8% | 
CC1CCN(Cc2cccc(C(=O)NCc3ccc(F)c(-c4cccc(CN5CCN[C@@H](C)C5)c4)c3)c2)CC1 [TCMDC-136206] | 100.7% | 
COc1cc(Nc2ncc3c(C)nc(-c4cccc(Nc5ccc(CN6CCS(=O)(=O)CC6)cc5)c4)n3n2)cc(OC)c1OC [TCMDC-136003] | 62.52% | 
COc1cc(-c2nc3c4ccccc4c4ccccc4c3[nH]2)cc(OC)c1OC [TCMDC-123980] | 2.227% | 
Cc1cc(O)c(-c2cc(C(=O)Nc3cccnc3)[nH]n2)cc1C [TCMDC-124307] | 6.508% | 
CCCNC(=O)c1cncc(-c2ccc(CNCCCc3ccccc3)cc2)c1 [TCMDC-134248] | 11.91% | 
CCN(CC)CCn1c2ccccc2c2ccc(C(=O)Nc3ccc4sc(C)nc4c3)cc21 [TCMDC-135280] | -1.763% | 
Oc1ccc(CCNCCCCNCCc2ccc(Cl)cc2)cc1O [TCMDC-131265] | 107% | 
COc1cccc(-c2cccc(CNC3CCN(CC4Cn5c(=O)ccc6ccc(F)c4c65)CC3)c2)c1 (stereo not drawn) [TCMDC-134412] | 5.028% | 
CC(=O)Nc1nc(C(=O)Nc2ccc(-c3cccc(-c4nc5ccccc5[nH]4)c3)cc2)cs1 [TCMDC-137120] | 25.25% | 
CC(C)c1ccc(-c2noc(SCC(=O)N3CCCCC3C)n2)cc1 (centres unmarked) [TCMDC-124745] | -11.89% | 
O=C(Nc1cccc(OC2CCN(Cc3ccccc3)CC2)c1)c1ccc([N+](=O)[O-])cc1 [TCMDC-139543] | 0.689% | 
CC1(C)N=C(N)N=C(N)C1c1ccc(Cl)c(Cl)c1 (stereo not drawn) [TCMDC-137491] | -1.127% | 
CN(C)c1ccc(OCCCCCCOc2ccccc2)cc1 [TCMDC-138000] | -96.23% | 
CC=CC1CCNC(C(O)c2ccnc3ccc(OC)cc23)C1 (stereo not drawn) [TCMDC-132000] | 38.01% | 

Compound | % Inhibition | % Inhibition (% Inhibition)
O=C(NC1CCN(CC2(c3ccc(Cl)cc3)CCC2)CC1)c1ccn[nH]1 [TCMDC-124830] | 58.08% | 
Cc1c(C2CCN(CCCCNC(=O)c3ccc(-c4ccc(C#N)cc4)cc3)CC2)c2ccccc2n1CCO [TCMDC-138815] | -16.09% | 
COc1ccc(C(=O)Nc2ccc3nc(N4CCCCC4)cc(C)c3c2)cc1OC [TCMDC-124422] | 4.122% | 
CC(Sc1nc2sccc2c(=O)n1C)C(=O)Nc1ccc2c(c1)OCO2 (stereo not drawn) [TCMDC-125026] | 100.7% | 
Nc1c2nc(-c3c(F)cccc3Cl)[nH]c(=O)c2nc(=O)n1-c1ccccc1 [TCMDC-124052] | 4.598% | 
N#Cc1ccc(-c2ccc(C(=O)NCCCCN3CCC(c4ccc5c(c4OCC(N)=O)CCCC5)CC3)cc2)cc1 [TCMDC-138803] | 73.12% | 
C[C@@H](CC1CCCCC1)NCc1cccc(NS(=O)(=O)c2ccc(O)c(-c3ccno3)c2)c1 [TCMDC-141485] | 41.65% | 
CC(C)(C)NS(=O)(=O)c1cc(C(=O)N2CCC(CCN3CCC(C(=O)c4ccc(F)cc4)CC3)(c3cccc(F)c3)CC2)c(Cl)cc1F [TCMDC-135885] | 79.72% | 
COc1ccc(C(=O)Nc2ccc(-c3nc4ccc(C)cc4[nH]3)cc2)cc1OC [TCMDC-124358] | 77.27% | 
Cc1ccc(-n2c(Cc3cccc4ccccc34)nnc2SCCC#N)c(C)c1 [TCMDC-123560] | -0.8399% | 
COc1ccc(C2N=C(N)N=C(N)N2c2ccc(Cl)cc2)cc1OC (centres unmarked) [TCMDC-123670] | -7.954% | 
COc1ccc2c(c1)S(=O)(=O)N=C(N1CCCC1c1ccc(Cl)c(Cl)c1)N2C (centres unmarked) [TCMDC-134209] | 3.235% | 
Cc1nc(N)nc(N)c1-c1ccc(Cl)c(Cl)c1 [TCMDC-123931] | 6.997% | 
NC(=O)c1ccc(NCC(=O)Nc2cccc(-c3cccc(-c4nc5ccc(F)cc5[nH]4)c3)c2)cc1 [TCMDC-132163] | 90.29% | 
Cc1ccc(N2C(=O)C3C(C2=O)C2(c4ccccc4)C(=O)C3(c3ccccc3)C(c3ccccc3)=C2c2ccccc2)c(C)c1 (centres unmarked) [TCMDC-124184] | 31.21% | 
O=C(COc1cccc([N+](=O)[O-])c1)Nc1ccc(-c2nc3ccccc3[nH]2)cc1 [TCMDC-123683] | 43.84% | 
COc1ccc(C2(CNCC(O)c3cccc([N+](=O)[O-])c3)CCCC2)cc1OC (centres unmarked) [TCMDC-123699] | 30.43% | 
Cc1cc(-c2cnc(N)c(-c3ccc(N4CCN(C)CC4)nc3)c2)cc(C)c1O [TCMDC-133346] | -63.65% | 
Oc1ccc2ccccc2c1CNCCC1CCCCC1 [TCMDC-137605] | -1.678% | 
CC(C)COc1ccc2ccccc2c1CNCCCCCCNCc1c(OCC(C)C)ccc2ccccc12 [TCMDC-137972] | 129.3% | 
COc1ccc(Cc2cccc(C(C(=O)NCc3cc(Cl)cc(Cl)c3)N3CCN(C)CC3)c2)cc1 (centres unmarked) [TCMDC-135619] | 76.97% | 
O=C(Nc1ccc(OC2CCN(Cc3ccccc3)CC2)c(Cl)c1)c1ccc(F)cc1 [TCMDC-133967] | 19.46% | 
CCOC(=O)c1c[nH]c2c(sc3cc(OC)ccc32)c1=O [TCMDC-137190] | 2.888% | 

Compound | % Inhibition | % Inhibition (% Inhibition)
O=C(/C=C/c1ccc(Cl)c(Cl)c1)NCC1CCCC(CN2CCC(c3c[nH]c4ccccc34)CC2)C1 (stereo not drawn) [TCMDC-139490] | -31.4% | 
O=C(NC1CCN(c2ccc(F)cc2[N+](=O)[O-])CC1)c1cccs1 [TCMDC-133786] | 14.81% | 
Clc1ccc(Cc2nc3ccccc3[nH]2)cc1Cl [TCMDC-125878] | -7.507% | 
CCOC(=O)NCC(=O)Nc1cccc(-c2cccc(-c3nc4ccc(C(F)(F)F)cc4[nH]3)c2)c1 [TCMDC-137047] | -10.81% | 
CC(C)C(=O)NC(NC(=S)Nc1ccc(Br)cc1)C(Cl)(Cl)Cl (stereo not drawn) [TCMDC-124131] | 29.56% | 
CCn1c(-c2nc(-c3ccc4c(c3)OCO4)cnc2N)nc2cnccc21 [TCMDC-135178] | 6.285% | 
COc1ccc(CNC2CCN(c3ccc(NC(=O)c4cccc(Cl)c4)cc3)CC2)cc1OC [TCMDC-124658] | -12.9% | 
Cc1cccc2nc(-c3ccc(-c4ccc(CN5CCCC(O)C5)cc4)s3)[nH]c12.O=C(O)C(F)(F)F (stereo not drawn) [TCMDC-133827] | -10.01% | 
Clc1cccc(Cl)c1CCNCC1CCN(CC2CCCCC2)CC1 [TCMDC-141346] | -12.07% | 
COc1cc(NC(=O)N2CCc3ccc(OCCC4CCCN4C)cc32)cc(C(F)(F)F)c1 (centres unmarked) [TCMDC-140248] | -14.34% | 
COc1ccc(Nc2ncc(Cl)c(Nc3cccnc3C(N)=O)n2)cc1N1CCN(C)CC1 [TCMDC-134163] | 97.54% | 
O=C(Nc1cc(C(F)(F)F)cc(C(F)(F)F)c1)Nc1cc(C(F)(F)F)cc(C(F)(F)F)c1 [TCMDC-123956] | -66.5% | 
Cc1nn(-c2ccnc3cc(Cl)ccc23)c(C)c1C(=O)NCc1cc(Cl)cc(Cl)c1 [TCMDC-134231] | -2.069% | 
O=C(Nc1ccccc1)N1CCC(CN2CCOC(c3ccccc3)(c3ccccc3)C2)CC1 [TCMDC-136344] | 40.09% | 
O=C(c1cc(C(F)(F)F)cc(C(F)(F)F)c1)N1CCC(CCN2CCC3(CC2)C(=O)NCN3c2ccccc2)CC1Cc1ccc(Cl)c(Cl)c1 (stereo not drawn) [TCMDC-141945] | -34.22% | 
FC(F)(F)c1ccc(-c2ccc(CNC3CCN(CCN4CCOCC4)CC3)cc2)cc1 [TCMDC-136025] | 39% | 
CC(C)C[C@H](NC(=O)c1cccc(F)c1)C(=O)N[C@H](/C=N/NC(=O)c1ccccc1)CCc1ccccc1 [TCMDC-135679] | 8.745% | 
CCCCCCCCN1CCN(CCCCCCNc2c3ccccc3nc3ccccc23)CC1 [TCMDC-138015] | 122.1% | 
COc1cccc2cc(C(=O)N[C@@H](CC(C)C)C(=O)NC(/C=N/NC(=O)c3ccccc3)CCc3ccccc3)oc12 (some centres unmarked) [TCMDC-135434] | -2.183% | 
C/C=C1\CN2CC[C@H]1C[C@H]2[C@H](O)c1ccnc2ccc(OC)cc12 [TCMDC-138275] |  | 1.908%
Cc1cc2c(cc1C(F)(F)F)N(C(=O)Nc1cccc(C(=O)NC3CCN(Cc4ccccc4)CC3)c1)CC2 [TCMDC-139972] | -14.42% | 
O=C(/C=C/c1ccc(Cl)c(Cl)c1)NCCCCCN1CCC(CCNC(=O)Cc2ccc(Cl)cc2)CC1 [TCMDC-140001] | 60.19% | 
